Measurements from PubChem BioAssay AID1780 (National Center for Advancing Translational Sciences (NCATS), 2009).
Activity calls are given as the source filed them. Calls follow the shape of the dose curve; as a rule, active = well fitted curve in the direction sought with a large enough effect; inactive = no such curve, though single readings can be large or run the other way.

Target: Pyruvate kinase PKM (Homo sapiens) (UniProt P14618)
Experiment: Confirmation Concentration-Response Assay for Activators of Human Muscle isoform 1 Pyruvate Kinase
Settings: purified hPK-M1, Kinase-Glo ATP luminescence, 1 h; series mostly up to 57.5 µM
Source text: Confirmatory assay NIH Chemical Genomics Center [NCGC] Matthew G. Vander Heiden, M.D., Ph.D. [Harvard Medical School, 77 Avenue Louis Pasteur, Boston, MA 02115] NCGC Assay Overview: Human pyruvate kinase […] (hPK-M1) enzyme was supplied as a highly purified (>95% pure) preparation from Harvard Medical School and assayed for its ability to generate ATP from ADP using phosphoenolpyruvate (PEP) as a substrate. ATP generation was detected in a coupled reaction by luciferase-mediated luminescence, an ATP-dependent process. Pyruvate kinase substrates, PEP and ADP, were present in the assay at Km and approximately 10-fold below Km respectively. The enzyme was assayed at an intermediate level of activity to screen for both inhibitors and activators.
NCGC Assay Protocol Summary for M1-isoform: Three uL of substrate mix (at r.t.) in assay buffer (50 mM Imidazole pH7.2, 50 mM KCl, 7 mM MgCl2, 0.01% Tween 20, 0.05% BSA) was dispensed into white solid bottom 1,536 well microtiter plates so that the final concentrations of substrates in the assay were 0.1 mM ADP and 0.5 mM PEP. 23 nL of compound were delivered by a pin tool and 1 uL of enzyme mix (final concentration of 1 nM) in assay buffer (4 degree Celsius) was added. Plates were incubated at room temperature for 1 hour. Two uL of detection mix (Kinase-Glo, Promega; at 4 degree Celsius protected from light) was added and luminescence read by a ViewLux (Perkin Elmer) at 1 second exposure/plate. Data were normalized to the uninhibited (row 31). Additionally, a no enzyme and 5-fold enzyme control was dispensed in row 32, split equally between the two conditions.

Pyruvate kinase PKM (Homo sapiens), sequence (P14618 whole entry, looked up, canonical isoform): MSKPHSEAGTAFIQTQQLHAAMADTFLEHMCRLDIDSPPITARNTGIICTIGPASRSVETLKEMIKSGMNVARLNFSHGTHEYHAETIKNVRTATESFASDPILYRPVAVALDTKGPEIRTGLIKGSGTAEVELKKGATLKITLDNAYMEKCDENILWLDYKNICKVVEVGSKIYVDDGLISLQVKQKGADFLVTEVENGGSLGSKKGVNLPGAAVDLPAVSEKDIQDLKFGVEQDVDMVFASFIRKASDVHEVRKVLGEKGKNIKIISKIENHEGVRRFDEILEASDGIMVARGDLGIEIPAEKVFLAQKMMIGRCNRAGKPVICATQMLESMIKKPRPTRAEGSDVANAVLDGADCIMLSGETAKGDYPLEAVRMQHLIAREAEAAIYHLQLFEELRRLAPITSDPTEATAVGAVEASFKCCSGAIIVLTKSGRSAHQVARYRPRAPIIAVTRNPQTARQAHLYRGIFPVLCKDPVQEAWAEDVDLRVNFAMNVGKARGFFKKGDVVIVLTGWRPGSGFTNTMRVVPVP

outcome, inactive:
O=S(=O)(c1ccc2c(c1)OCCO2)N1CCCN(S(=O)(=O)c2c(F)cccc2F)CC1
O=S(=O)(c1ccc2c(c1)OCCO2)N1CCN(S(=O)(=O)c2ccc3c(c2)OCCO3)CC1
COC(=O)c1cc2c(s1)c1cnn(Cc3ccccc3F)c(=O)c1n2C
Cc1cc2c(s1)c1cnn(Cc3ccc(Cl)cc3)c(=O)c1n2C
Cc1cc2c(s1)c1cnn(-c3ccccc3)c(=O)c1n2C
Cn1c2cc(B(O)O)sc2c2cnn(Cc3ccccc3F)c(=O)c21
Cn1c2cc(C#N)sc2c2cnn(Cc3ccccc3F)c(=O)c21
O=S(=O)(NC1CCN(S(=O)(=O)c2c(F)cccc2F)CC1)c1ccc2c(c1)OCCO2
O=S(=O)(c1c(F)cccc1F)C1CCN(S(=O)(=O)c2ccc3c(c2)OCCO3)CC1
O=S(=O)(c1ccc2c(c1)OCCO2)N1CCN(S(=O)(=O)c2ccc(F)cc2F)CC1
O=S(=O)(c1ccc2c(c1)OCCO2)C1CCN(S(=O)(=O)c2c(F)cccc2F)CC1
COc1cccc(S(=O)(=O)N2CCN(S(=O)(=O)c3ccc4c(c3)OCCO4)CC2)c1
Cn1c2cc(C=O)sc2c2cnn(Cc3ccccc3F)c(=O)c21
COc1ccc(Cn2ncc3c4sc(C)cc4n(C)c3c2=O)cc1F
Cc1cc2c(s1)c1cnn(Cc3ccc(C(C)C)cc3)c(=O)c1n2C
CCCc1cc(F)c(S(=O)(=O)N2CCN(S(=O)(=O)c3ccc4c(c3)OCCO4)CC2)cc1F
O=C(c1c(F)cccc1F)N1CCN(S(=O)(=O)c2ccc3c(c2)OCCO3)CC1
Cc1ccc(Cn2ncc3c4sc(C)cc4n(C)c3c2=O)cc1
N#Cc1ccc(S(=O)(=O)N2CCN(S(=O)(=O)c3ccc4c(c3)OCCO4)CC2)cc1
